According to PubChem BioAssay (NCI):
About 83,000 compounds went through this panel and 20% of them were active in at least one assay; those are over-represented in the sample as a whole.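 Cells were grown in 96-well plates and exposed to the test compound at a single concentration for 48 hours; results are reported as percent growth, with values below 10 considered active.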 Active and inactive are the calls of the source.

What was measured:
Assay in all cases: NCI-60 one-dose screen, 48 h (100 = growth as untreated, 0 = no growth, -100 = all killed)
Details in all cases: 10 µM unless noted
DU-145 prostate = system: DU-145 prostate
MALME-3M melanoma = system: MALME-3M melanoma
MDA-MB-231 breast = system: MDA-MB-231 breast
SF-268 CNS = system: SF-268 CNS
SF-295 CNS = system: SF-295 CNS
SF-539 CNS = system: SF-539 CNS
M14 melanoma = system: M14 melanoma
HCT-15 colon = system: HCT-15 colon
HT29 colon = system: HT29 colon
SNB-75 CNS = system: SNB-75 CNS
SNB-19 CNS = system: SNB-19 CNS
U251 CNS = system: U251 CNS
SK-MEL-5 melanoma = system: SK-MEL-5 melanoma
UACC-62 melanoma = system: UACC-62 melanoma
LOX IMVI melanoma = system: LOX IMVI melanoma
SK-MEL-28 melanoma = system: SK-MEL-28 melanoma
RXF 393 renal = system: RXF 393 renal
K-562 leukemia = system: K-562 leukemia
UACC-257 melanoma = system: UACC-257 melanoma
PC-3 prostate = system: PC-3 prostate

Measured: growth

CCN(CC)c1ccc(/C=C/C(=O)c2cccc(NS(C)(=O)=O)c2)cc1
inactive: DU-145 prostate 49.6% | MALME-3M melanoma 76.2% | MDA-MB-231 breast 43% | SF-268 CNS 61.5% | SF-295 CNS 47.5% | SF-539 CNS 40.6% | M14 melanoma 32.1% | HCT-15 colon 27.8% | SNB-75 CNS 48.4% | SNB-19 CNS 74.6% | U251 CNS 41.6% | SK-MEL-5 melanoma 39.6% | UACC-62 melanoma 36.1% | LOX IMVI melanoma 15% | SK-MEL-28 melanoma 72.5%
active: HT29 colon 5.36%

Cc1ccc(OCC(=O)Nc2ccc(Oc3ccccc3)cc2)c([N+](=O)[O-])n1
inactive: DU-145 prostate 90.4% | MALME-3M melanoma 87.7% | MDA-MB-231 breast 85.4% | RXF 393 renal 66.1% | SF-268 CNS 86.5% | SF-295 CNS 89.5% | SF-539 CNS 78.3% | M14 melanoma 74.7% | HCT-15 colon 95.2% | HT29 colon 95% | SNB-75 CNS 78.8% | SNB-19 CNS 58.7% | U251 CNS 85% | SK-MEL-5 melanoma 44.2% | UACC-62 melanoma 60.9% | LOX IMVI melanoma 89.6% | SK-MEL-28 melanoma 111%

Nc1ccc2c(c1Br)Cc1ccccc1-2
inactive: DU-145 prostate 106% | K-562 leukemia 95.2% | MDA-MB-231 breast 74.7% | RXF 393 renal 111% | SF-268 CNS 86.7% | SF-295 CNS 92.1% | SF-539 CNS 79.4% | UACC-257 melanoma 114% | M14 melanoma 105% | HCT-15 colon 69.9% | HT29 colon 111% | SNB-75 CNS 87.7% | SNB-19 CNS 98.9% | U251 CNS 93.6% | PC-3 prostate 83.4% | UACC-62 melanoma 91% | LOX IMVI melanoma 90.5% | SK-MEL-28 melanoma 121%

CC(=O)N1N=C(c2ccc(C(F)(F)F)cc2)CC1c1ccc2c(c1)OCO2 (stereo unspecified)
inactive: DU-145 prostate 113% | K-562 leukemia 73.8% | MDA-MB-231 breast 82.3% | RXF 393 renal 107% | SF-268 CNS 104% | SF-295 CNS 67.1% | SF-539 CNS 101% | UACC-257 melanoma 102% | M14 melanoma 69.7% | HCT-15 colon 81.1% | HT29 colon 47.4% | SNB-75 CNS 90% | SNB-19 CNS 91% | U251 CNS 94.6% | PC-3 prostate 73.9% | SK-MEL-5 melanoma 95% | UACC-62 melanoma 65% | LOX IMVI melanoma 81.4% | SK-MEL-28 melanoma 95.4%

C(=C1c2ccccc2-c2ccccc21)c1ccccn1
inactive: DU-145 prostate 106% | K-562 leukemia 19.6% | MDA-MB-231 breast 62.2% | RXF 393 renal 80.6% | SF-268 CNS 82.7% | SF-295 CNS 71.3% | SF-539 CNS 72.2% | UACC-257 melanoma 91.1% | M14 melanoma 33.4% | HCT-15 colon 42.8% | HT29 colon 17% | SNB-75 CNS 62.5% | SNB-19 CNS 73.6% | U251 CNS 50.4% | PC-3 prostate 78.1% | UACC-62 melanoma 52.9% | LOX IMVI melanoma 57.2% | SK-MEL-28 melanoma 81%

CC[C@@H](C)/C=C(C)/C=C/C(O)=C1\C(=O)N[C@@H](Cc2ccc(OC(=O)[C@@](OC)(c3ccccc3)C(F)(F)F)cc2)C1=O
active: K-562 leukemia 9.3%
inactive: DU-145 prostate 73.2% | MDA-MB-231 breast 89.5% | RXF 393 renal 109% | SF-268 CNS 61.9% | SF-295 CNS 74.2% | SF-539 CNS 114% | UACC-257 melanoma 94% | M14 melanoma 97% | HCT-15 colon 102% | HT29 colon 114% | SNB-75 CNS 101% | SNB-19 CNS 96.6% | U251 CNS 83.9% | PC-3 prostate 37.3% | SK-MEL-5 melanoma 110% | UACC-62 melanoma 98.9% | LOX IMVI melanoma 50.3% | SK-MEL-28 melanoma 103%

c1ccc(-c2oc(-c3ccccc3)c3ccccc23)cc1
inactive: DU-145 prostate 90.3% | K-562 leukemia 86.5% | MDA-MB-231 breast 91% | RXF 393 renal 116% | SF-268 CNS 102% | SF-295 CNS 102% | SF-539 CNS 104% | UACC-257 melanoma 108% | M14 melanoma 110% | HCT-15 colon 108% | HT29 colon 118% | SNB-75 CNS 110% | SNB-19 CNS 105% | U251 CNS 98.9% | PC-3 prostate 82.8% | SK-MEL-5 melanoma 104% | UACC-62 melanoma 98.6% | LOX IMVI melanoma 88.5% | SK-MEL-28 melanoma 125%

CC(=O)Nc1c(Cl)cc2c(c1Cl)Cc1ccccc1-2
inactive: DU-145 prostate 108% | K-562 leukemia 104% | MDA-MB-231 breast 80.3% | RXF 393 renal 104% | SF-268 CNS 111% | SF-295 CNS 132% | SF-539 CNS 105% | UACC-257 melanoma 106% | M14 melanoma 107% | HCT-15 colon 99.9% | HT29 colon 106% | SNB-75 CNS 94.7% | SNB-19 CNS 101% | U251 CNS 92.4% | PC-3 prostate 86.9% | UACC-62 melanoma 84.8% | LOX IMVI melanoma 87.9% | SK-MEL-28 melanoma 124%

O=C1/C(=C\c2coc3ccccc3c2=O)c2ccccc2N1c1c(Cl)cccc1Cl
inactive: DU-145 prostate 24.6% | MALME-3M melanoma 83.8% | MDA-MB-231 breast 60.5% | RXF 393 renal 44.1% | SF-268 CNS 32% | SF-539 CNS 49.4% | UACC-257 melanoma 61.2% | M14 melanoma 43.4% | HCT-15 colon 24.7% | HT29 colon 47.6% | SNB-75 CNS 62.7% | SNB-19 CNS 62.6% | U251 CNS 36% | PC-3 prostate 31.8% | SK-MEL-5 melanoma 20.3% | UACC-62 melanoma 36.6% | LOX IMVI melanoma 37.1% | SK-MEL-28 melanoma 47.3%
active: SF-295 CNS -12%

Nc1ccccc1-c1ccn[nH]1
inactive: DU-145 prostate 101% | K-562 leukemia 78.5% | MDA-MB-231 breast 101% | RXF 393 renal 111% | SF-268 CNS 88.8% | SF-295 CNS 101% | SF-539 CNS 97.9% | UACC-257 melanoma 103% | M14 melanoma 94.2% | HCT-15 colon 85.2% | HT29 colon 106% | SNB-75 CNS 61.9% | SNB-19 CNS 97.4% | U251 CNS 96.7% | PC-3 prostate 79.1% | SK-MEL-5 melanoma 96.6% | UACC-62 melanoma 48.4% | LOX IMVI melanoma 68.6% | SK-MEL-28 melanoma 110%

CCCCCCCCCCCCC1CCCC(C)C1 (stereo unspecified)
inactive: DU-145 prostate 109% | MALME-3M melanoma 93.3% | MDA-MB-231 breast 105% | RXF 393 renal 109% | SF-268 CNS 110% | SF-295 CNS 90.1% | SF-539 CNS 118% | M14 melanoma 106% | HCT-15 colon 97.5% | HT29 colon 101% | SNB-75 CNS 64.8% | SNB-19 CNS 104% | PC-3 prostate 88.8% | SK-MEL-5 melanoma 101% | UACC-62 melanoma 102% | LOX IMVI melanoma 99.7% | SK-MEL-28 melanoma 88.9%

CCCCCCCCN(CCO)CCCCCCCC
inactive: DU-145 prostate 112% | K-562 leukemia 104% | MDA-MB-231 breast 117% | RXF 393 renal 93.2% | SF-268 CNS 107% | SF-539 CNS 94.4% | UACC-257 melanoma 94.3% | M14 melanoma 101% | HT29 colon 103% | SNB-75 CNS 96.5% | SNB-19 CNS 113% | U251 CNS 102% | PC-3 prostate 99.3% | SK-MEL-5 melanoma 98.5% | UACC-62 melanoma 109% | LOX IMVI melanoma 102% | SK-MEL-28 melanoma 101%

CCOC(=O)CNC(=O)C1(NC(=O)CNC(=O)OCc2ccccc2)CCCC1
inactive: DU-145 prostate 121% | K-562 leukemia 103% | MDA-MB-231 breast 99.1% | RXF 393 renal 135% | SF-268 CNS 107% | SF-295 CNS 126% | SF-539 CNS 92.2% | UACC-257 melanoma 110% | M14 melanoma 110% | HCT-15 colon 102% | HT29 colon 105% | SNB-75 CNS 83.9% | SNB-19 CNS 102% | U251 CNS 106% | PC-3 prostate 98.7% | SK-MEL-5 melanoma 112% | UACC-62 melanoma 97% | LOX IMVI melanoma 95.4% | SK-MEL-28 melanoma 107%

COc1ccc(-c2c3c(N)nc(-c4ccncc4)nc3nc3c2c(C)nn3-c2ccccc2)cc1
active: SF-539 CNS -40%
inactive: DU-145 prostate 82% | MALME-3M melanoma 76% | MDA-MB-231 breast 67.6% | RXF 393 renal 69.4% | SF-268 CNS 54% | SF-295 CNS 58.7% | M14 melanoma 69.1% | HCT-15 colon 57.1% | HT29 colon 23.9% | SNB-75 CNS 80.6% | SNB-19 CNS 80.7% | PC-3 prostate 61% | SK-MEL-5 melanoma 72.6% | UACC-62 melanoma 64.1% | LOX IMVI melanoma 41.2% | SK-MEL-28 melanoma 56.2%

O=[N+]([O-])c1cc([N+](=O)[O-])c(N2CCCC2)cc1NN=C(c1ccc(O)cc1)c1ccc(O)cc1
inactive: DU-145 prostate 95.8% | MALME-3M melanoma 140% | MDA-MB-231 breast 93.6% | SF-268 CNS 77.3% | SF-295 CNS 79.6% | SF-539 CNS 61.9% | HCT-15 colon 46.9% | HT29 colon 78.2% | SNB-75 CNS 71.8% | SNB-19 CNS 37.3% | U251 CNS 68.5% | SK-MEL-5 melanoma 18.8% | UACC-62 melanoma 63.1% | LOX IMVI melanoma 41.6% | SK-MEL-28 melanoma 97.1%
active: RXF 393 renal -22.2% | M14 melanoma 7.88%

CCOC(=O)CCC(=O)O[C@H]1[C@H](O[C@@H]2[C@@H](C)[C@H](O[C@H]3C[C@@](C)(OC)[C@@H](O)[C@H](C)O3)[C@@H](C)C(=O)O[C@H](CC)[C@@](C)(O)[C@H](O)[C@@H](C)C(=O)[C@H](C)C[C@@]2(C)O)O[C@H](C)C[C@@H]1N(C)C
inactive: DU-145 prostate 119% | MALME-3M melanoma 99.4% | MDA-MB-231 breast 106% | RXF 393 renal 110% | SF-268 CNS 115% | SF-295 CNS 104% | SF-539 CNS 101% | UACC-257 melanoma 113% | M14 melanoma 97.2% | HCT-15 colon 98.1% | HT29 colon 102% | SNB-75 CNS 91.5% | SNB-19 CNS 112% | U251 CNS 101% | PC-3 prostate 92.6% | SK-MEL-5 melanoma 104% | UACC-62 melanoma 102% | SK-MEL-28 melanoma 117%

O=C(O)CNC(=O)C1(N2C(=O)c3ccccc3C2=O)CCCC1
inactive: DU-145 prostate 124% | K-562 leukemia 96.2% | MDA-MB-231 breast 101% | RXF 393 renal 95.7% | SF-268 CNS 116% | SF-295 CNS 102% | SF-539 CNS 118% | UACC-257 melanoma 109% | M14 melanoma 105% | HCT-15 colon 106% | HT29 colon 105% | SNB-75 CNS 88.2% | SNB-19 CNS 99% | U251 CNS 107% | PC-3 prostate 104% | SK-MEL-5 melanoma 100% | UACC-62 melanoma 94.5% | LOX IMVI melanoma 97.2% | SK-MEL-28 melanoma 104%
